Assay results from PubChem BioAssay (NCI).
Compounds without any hit were thinned out: in the full panel of roughly 83,000, 20% have a hit.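 96-well plates, one dose, 48 hours. Percent growth reported; active if below 10.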 The source made the active and inactive calls.

Tests used:
Assay in all cases: NCI-60 one-dose screen, 48 h (100 = growth as untreated, 0 = no growth, -100 = all killed)
Details in all cases: 10 µM unless noted
[1] = test system: NCI-H23 lung
[2] = test system: NCI-H226 lung
[3] = test system: NCI-H322M lung
[4] = test system: HOP-62 NSCLC
[5] = test system: NCI-H460 lung
[6] = test system: HOP-92 NSCLC
[7] = test system: NCI-H522 lung
[8] = test system: A549/ATCC NSCLC
[9] = test system: 786-0 renal
[10] = test system: COLO 205 colon
[11] = test system: DU-145 prostate
[12] = test system: K-562 leukemia
[13] = test system: MALME-3M melanoma
[14] = test system: MDA-MB-231 breast
[15] = test system: RXF 393 renal
[16] = test system: SF-268 CNS
[17] = test system: SF-295 CNS
[18] = test system: SF-539 CNS
[19] = test system: UACC-257 melanoma
[20] = test system: M14 melanoma

Measured: growth

Cc1cccc(N2CCN(CC(O)COc3ccc(Cl)cc3)CC2)c1 (stereo not given)
inactive: [1] 109% | [2] 105% | [3] 104% | [4] 100% | [5] 112% | [6] 88.1% | [7] 94.1% | [8] 117% | [9] 98% | [10] 98% | [11] 115% | [12] 82.9% | [13] 146% | [14] 94.5% | [15] 107% | [16] 105% | [17] 82.3% | [18] 101% | [19] 108% | [20] 95.9%

O=C(Cn1c(=O)sc2nc3ccccc3nc21)Nc1ncc(Cc2cccc(Cl)c2Cl)s1
inactive: [1] 97.1% | [2] 86.5% | [3] 97.1% | [4] 97.2% | [5] 104% | [6] 100% | [7] 82.5% | [8] 99.6% | [9] 99.8% | [10] 95.6% | [11] 112% | [12] 102% | [13] 117% | [14] 90.6% | [15] 109% | [16] 94.4% | [17] 102% | [18] 98.7% | [19] 107% | [20] 100%

COC1=CC(c2ccc[nH]2)=N/C1=C\c1[nH]c(C)c(C(=O)OCc2ccccc2)c1C
active: [1] -15.7% | [2] -25.2% | [3] -11% | [4] -43.2% | [5] -11.8% | [6] -26.3% | [7] -59.6% | [8] -26.8% | [9] -49.2% | [10] -82% | [12] 2.63% | [13] -76.7% | [14] -65.1% | [15] -18.1% | [16] 0.9% | [17] -79.3% | [18] -63.4% | [19] -57.5% | [20] -73.9%
inactive: [11] 12.1%

CN(C)CCCn1c2c(c3ncccc3c1=O)C(=O)c1ccccc1-2
inactive: [1] 54.8% | [2] 54.1% | [3] 44.1% | [4] 51.9% | [5] 11.6% | [6] 70.9% | [7] 34.4% | [8] 42% | [9] 52.2% | [10] 20.4% | [11] 39.3% | [12] 24.7% | [13] 61.9% | [14] 63.6% | [15] 57.3% | [16] 42.3% | [17] 50.7% | [18] 21% | [19] 72.8% | [20] 48.6%

N#C/C(=C/c1ccc([N+](=O)[O-])cc1)n1nnc2cc(F)c(F)cc21
inactive: [1] 93.8% | [2] 102% | [3] 98.4% | [4] 96.6% | [5] 33.1% | [6] 99.6% | [7] 62.6% | [8] 87.6% | [9] 42.1% | [10] 77.4% | [11] 54.2% | [12] 13.9% | [13] 74.8% | [14] 84.7% | [15] 83.3% | [16] 90.5% | [17] 91.4% | [18] 20.7% | [19] 65.5% | [20] 70.1%

CCCCCCCCCCCCCCCC(N)c1ccccc1 (stereo not given)
inactive: [2] 87.6% | [3] 92.9% | [6] 31.4% | [7] 63.5% | [8] 31.9% | [13] 79.5% | [18] 88.4% | [19] 82.6%
active: [1] -24.4% | [4] -33.9% | [5] -66.8% | [9] 1.55% | [10] -57.8% | [11] -62.9% | [12] 0.445% | [14] -71.9% | [15] -89.4% | [16] -38.9% | [17] -49.5% | [20] 3.85%

CCOC(=O)C#Cc1c(C(=O)OCC)nnn1[C@@H]1O[C@H](CO)[C@H]2OC3(CCCCC3)O[C@H]21
inactive: [1] 93.9% | [2] 80.7% | [3] 98% | [4] 110% | [5] 98.5% | [6] 54.5% | [8] 95.2% | [9] 66.9% | [11] 52.1% | [13] 55.1% | [14] 95.6% | [16] 94.6% | [17] 101% | [18] 81.1% | [19] 46.8% | [20] 59.4%
active: [7] -25.2% | [10] -27.2% | [12] 5.02% | [15] 9.92%

CN[C@]12CC3(C=CC(=O)C=C3)O[C@@]1(Cc1ccc(OC)cc1)N(C)C(=O)N2
inactive: [1] 82.8% | [2] 22.2% | [3] 49.7% | [4] 23.9% | [5] 98.7% | [6] 39.3% | [8] 79.7% | [10] 19% | [11] 85.2% | [13] 11.2% | [14] 76.9% | [15] 43.7% | [16] 66.4% | [17] 103% | [18] 12.2% | [19] 41%
active: [7] -46.5% | [9] 6.84% | [12] 7.19% | [20] 9.52%
